Source: PubChem BioAssay (National Center for Advancing Translational Sciences (NCATS))
An excerpt weighted towards active compounds, which were near 2.4% of everything screened.
D2 ag-1: agonists of human D2 dopamine receptor (beta-arrestin) | P14416 | DiscoveRx PathHunter D2 beta-arrestin, luminescence, 90 min; 100% = 57 uM dopamine signal | activation, % (concentration not given with the values) | hit rate 0.084% among 360,000 | AID 624465; in the data active = activation above about 40%; inconclusive = between about 15% and that limit
Target sequence (P14416 whole entry, looked up): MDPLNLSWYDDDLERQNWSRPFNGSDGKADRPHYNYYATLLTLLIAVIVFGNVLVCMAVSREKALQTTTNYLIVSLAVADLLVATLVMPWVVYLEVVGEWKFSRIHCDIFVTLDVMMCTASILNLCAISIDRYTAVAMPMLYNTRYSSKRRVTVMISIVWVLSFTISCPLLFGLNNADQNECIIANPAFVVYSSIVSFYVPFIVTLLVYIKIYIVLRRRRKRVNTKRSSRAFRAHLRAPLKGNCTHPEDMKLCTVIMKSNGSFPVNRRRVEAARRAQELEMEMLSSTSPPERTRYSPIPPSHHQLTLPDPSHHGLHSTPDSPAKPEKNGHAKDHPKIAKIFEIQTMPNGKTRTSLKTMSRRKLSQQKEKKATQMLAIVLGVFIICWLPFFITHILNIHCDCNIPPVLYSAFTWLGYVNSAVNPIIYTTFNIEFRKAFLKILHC
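DiscoveRx PathHunter D2 beta-arrestin cells (2,100/well) attached overnight, then compound-stimulated 90 min at 37 C in HBSS/10 mM HEPES/0.1% Tween-20 buffer; beta-galactosidase complementation read by luminescence after 1 h at ambient temperature. Dopamine 57 uM final (EC100) as control.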
D2 PAM-1: potentiates the human D2 dopamine receptor allosterically | AID 624464 | potentiation, % (no concentration beside the values) | P14416 | DiscoveRx D2 beta-arrestin cells, luminescence, 90 min; 100% = 57 uM dopamine signal | hit rate 0.23% among 360,000; in the data active = potentiation above about 50%; inconclusive = mostly about 30% to 49%
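PathHunter beta-arrestin assay in DiscoveRx D2 cells. Compounds were added with an EC20 of dopamine (50 nM final) for 90 min at 37 deg C. Luminescence was read 1 h after detection reagent, with 57 uM dopamine as the EC100 control.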
D2 ag-2: D2 dopamine receptor (human) agonism; P14416; activation, % at 2 µM; hit rate 0.53% among 340,000; AID 485358; HEK293 T-REx D2 cells, calcium flux agonist mode;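 active = activation over 3 SD above normal in the single-dose calcium agonist read, cut at about 30% in these data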; also: 0% is about no effect
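Calcium-flux readout, 1 cycle/sec over 180 s following compound pin transfer, in inducible HEK293 Trex D2 cells (force-coupled); dopamine controls included. Positive calcium responses during this window marked compounds as potential agonists.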
D2 PAM-2: D2 dopamine receptor (human) potentiation; hit rate 0.34% among 340,000; P14416; HEK293 T-REx D2, calcium flux, EC20 dopamine potentiation; AID 485347; potentiation, % at 10 µM;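 active = potentiation over 3 SD above the plate norm, cut at about 30% in these data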; also: 0% is about no effect
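Potentiation of an EC20 dopamine calcium response is measured in a force-coupled, tetracycline-inducible Hek293 Trex D2 line. Compound-only kinetic reads over 180 s flag agonists before dopamine addition.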
D2 antagonist: antagonizes the human D2 dopamine receptor; P14416; HEK293 TREx D2 cells, calcium flux, dopamine EC80; inhibition, % at 10 µM; hit rate 2% among 340,000; AID 485344; in the data active = inhibition above about 30%; inactive = below that, where a call was filed; also: 0% is about no effect
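Inhibition of EC80 dopamine-driven calcium flux, recorded kinetically, defines activity here; cells are a tetracycline-induced HEK293 T-REx line expressing force-coupled D2.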
The depositor's hits bear a star; ? = inconclusive; . = no result shown; ! = not confirmed by another sample.

SMILES	D2 ag-1	D2 PAM-1	D2 ag-2	D2 PAM-2	D2 antagonist
CCCOC(=O)c1cccc(NC(=O)COc2ccc([N+](=O)[O-])cc2)c1	-3	-20	-1	-22	33*
CC1(C)Oc2ccc(C(=O)Nc3ccccc3F)cc2N(CC(=O)N2CCOCC2)C1=O	-5	-8	0	8	-11
Cc1ccc(F)cc1C(=O)N1CCCCC1c1cc(C(=O)Nc2ccc(F)c(Cl)c2)no1 (centres undefined)	6	-2	.	.	.
Cc1noc(NS(=O)(=O)c2ccc(NC(=O)c3ccc(Br)cc3)cc2)c1C	.	.	.	-3	.
Cc1ccccc1Nc1nc(-c2sc(NC(=O)c3cccc(Cl)c3)nc2C)cs1	.	.	0	31*	-12
COc1ccc(N(Cc2cccs2)C(=O)c2ccc(Br)o2)cc1	.	.	-2	-10	.
CCC(C)(C)NC(=O)C(c1cccn1C)N(Cc1ccc(OC)cc1)C(=O)Cn1nnc2ccccc21 (centres undefined)	-1	-5	1	9	30*
CCOC(=O)c1ccc(N(C(=O)c2ccco2)C(C(=O)NC2CCCC2)c2ccncc2)cc1 (centres undefined)	3	6	0	5	36*
Cc1nn(Cc2ccc([N+](=O)[O-])cc2)c(=O)n1-c1cccc(Cl)c1	5	-3	0	-2	32*
O=C(NC12CC3CC(CC(C3)C1)C2)N1CCN(c2ccccn2)CC1	1	-8	36*	-2	31*
Cc1noc(C)c1COC(=O)CCOc1ccccc1	-3	-7	0	-4	-10
O=C(NCc1n[nH]c(=S)n1-c1cccc(Cl)c1)c1ccc(S(=O)(=O)N2CCCCC2)cc1	-9	-16	-2	33*	-12
O=C(c1ccc(F)cc1)C1CCN(Cc2cn[nH]c2-c2ccc(F)cc2)CC1	-3	-26	1	-25	94*
O=C(CN(CCN1CCOCC1)C(=O)Cn1nnc(-c2ccc(F)cc2)n1)NC1CCCCC1	-4	-6	1	6	71*
CCN(c1ccc(OC)cc1)S(=O)(=O)c1nnc(NC(=O)COc2ccccc2)s1	5	-6	0	37*	-9
CC1CN(C(=O)CCC(=O)NCc2ccc(F)cc2)c2ccccc2S1 (centres undefined)	-2	-1	0	-3	-10
CCOCCc1nn2c(=O)cc(COC(=O)c3ccccc3NC(=O)c3ccccc3F)nc2s1	.	.	1	-5	.
C/C(=N\OC(=O)c1ccccc1F)c1nccs1	-1	6	0	41*	-6
C/C(=C\c1ccccc1)CN1CCN(c2ccccc2)CC1	?	1	0	-6	-6
CC(Oc1ccccc1)C(=O)NC1CCN(Cc2ccccc2)CC1 (centres undefined)	-3	-20	0	-28	42*
CCN(CC(=O)Nc1cc(Cl)ccc1C)C(=O)COc1ccccc1F	-3	-28	-2	4	40*
CS(=O)(=O)N(CC(=O)Nc1cccc([N+](=O)[O-])c1)c1ccccc1	-6	-7	-1	1	-25
CC1(C)CC(=O)C/C(=N/Nc2nc3ccccc3s2)C1	-3	-3	1	7	36*
CC(C)CCN1CCN(Cc2cccc(C(F)(F)F)c2)CC1CCO (centres undefined)	1	-17	-2	-33	76*
O=C(NCc1cccnc1)c1ccc(-c2ccccc2[N+](=O)[O-])o1	2	-13	-2	-20	85*
SMILES	D2 ag-1	D2 PAM-1	D2 ag-2	D2 PAM-2	D2 antagonist
COc1cccc(NC(=O)CSc2nnc3[nH]c(=O)cc(-c4ccccc4)n23)c1	.	.	0	15	.
CCOc1ccccc1C(=O)Nc1cc2c(cc1N1CCCCC1)n(C)c(=O)n2C	.	.	-1	5	.
Cc1cc(-c2cc(C(=O)NC3CCCC3)on2)nc(NCC2CC2)n1	-2	-1	0	10	33*
COc1ccc(N2CCN(C(c3ccccc3)c3nnc(-c4ccccc4Cl)o3)CC2)cc1 (centres undefined)	.	.	-1	11	.
Cc1cc(C)n(CC(=O)c2ccc(Cl)cc2)n1	4	2	0	39*	12
Cc1cc(S(=O)(=O)N2CCN(c3ccccn3)CC2)ccc1F	0	0	0	-5	33*
COc1ccc(C(=O)NCC2OCCc3ccccc32)cc1 (centres undefined)	-1	-13	1	6	-29
Cc1ccc2c(=O)cc(C(=O)Nc3ccc(S(=O)(=O)Nc4onc(C)c4C)cc3)oc2c1C	.	.	-1	1	.
CC(C)CC(=O)Nc1nc2c(s1)CC(C(C)(C)C)CC2 (centres undefined)	.	.	-1	3	.
Cc1ccc(SCCC(=O)NC(C)C)cc1	-3	-8	1	-11	32*
O=C(CN1CCc2[nH]c3ccccc3c2C1)N1CCCCC1	-2	-29	1	-12	23
CCOC(=O)c1cc(C)nc(SC)c1C#N	4	1	1	9	31*
Cc1ccccc1CNCCCSc1nnnn1-c1ccccc1	.	.	0	-20	.
COc1ccc(Cl)cc1NC(=S)N1CCN(c2ncccn2)CC1	2	-2	12	5	12
COc1ccc(CC(=O)NC2CC(=O)N(c3cccc(F)c3)C2)cc1 (centres undefined)	.	.	0	-1	.
CCNC(=S)N(CCc1c(C)[nH]c2ccc(OC)cc12)Cc1cccnc1	0	5	-1	33*	-19
CC(C)COC(=O)c1ccc2c(c1O)C(=O)c1ccccc1C2=O	13	62*	0	-1	2
CC1C/C(=N/O)C(C)CN1 (centres undefined)	2	9	2	31*	6
O=C1CC(N2CCN(c3cccc(C(F)(F)F)c3)CC2)C(=O)N1c1ccccc1F (centres undefined)	0	-15	-1	1	33*
O=C(COC(=O)c1ccccc1SCC(=O)N1CCCC1)Nc1ccccc1C(F)(F)F	-4	-22	-1	1	31*
CCOC(=O)N1CCC(N2CCCC(C(=O)c3cc(C)c(OC)c(C)c3)C2)CC1 (centres undefined)	-2	-6	.	.	.
COc1ccc(CN2CCCC(CO)(Cc3ccc(F)cc3F)C2)cc1 (centres undefined)	-2	-12	1	-23	43*
Nc1ccc(-c2ncc(-c3ccccc3)o2)cc1	2	-4	-2	-4	0
CCN(CC)S(=O)(=O)c1ccc(N2CCc3ccccc3C2)nc1	-9	-16	-2	34*	-5
CC(=O)O[C@]1(C(C)=O)CC[C@H]2[C@@H]3C=C(Cl)C4=CC(=O)[C@@H]5C[C@@H]5[C@]4(C)[C@H]3CC[C@@]21C	-3	-5	1	6	40*
CN(CCC(=O)Nc1ccc2c(c1)OCO2)Cc1ccccc1	-1	-24	1	-5	-26
OC(CN1CCN(c2cccc(Cl)c2)CC1)c1ccccc1 (centres undefined)	3	-28	10	-13	53*
